# The panel holds about 79,000 compounds, 15% with a hit somewhere; the sample as a whole holds those more often. A number with no mark means an inactive call. Activity calls are given as the source filed them. No stated cut-off is given here; in the data, active means growth inhibition above about 70%; inactive means the rest.
# Key:
# [1] = NCI Yeast Anticancer Drug Screen. Data for the rad52 strain (AID 147);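 further: 0% = growth of vehicle-treated control cultures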; settings: S. cerevisiae rad52 mutant growth inhibition, stronger effect = higher value
# Method in brief: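 Inhibition of yeast growth, referenced to vehicle controls, was the measured output for a strain with defective DNA damage repair.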
# [2] = NCI Yeast Anticancer Drug Screen. Data for the wt1 strain (AID 149);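 further: 0% = growth of vehicle-treated wt1 cultures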; settings: S. cerevisiae wt1 strain (SPY 50644) growth inhibition, stronger effect = higher value
# Method in brief: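 Compounds are added to wt1 yeast cultures. Growth is then measured. Inhibition is expressed relative to vehicle-treated controls.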
# [3] = NCI Yeast Anticancer Drug Screen. Data for the rad50EPP+ strain (AID 151);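 further: 0% = growth of vehicle-treated control cultures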; settings: S. cerevisiae rad50 mutant strain, stronger effect = higher value
# Method in brief: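 Genetically defined yeast (rad50EPP+, DNA damage repair alteration) is grown with compound, and inhibition of growth is expressed relative to vehicle-treated controls.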
# [4] = NCI Yeast Anticancer Drug Screen. Data for the mgt1 strain (AID 153); settings: S. cerevisiae mgt1 mutant growth inhibition, stronger effect = higher value
# Method in brief: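 In the mgt1 strain, test compounds were added and growth inhibition was determined relative to vehicle-treated controls.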
# [5] = NCI Yeast Anticancer Drug Screen. Data for the rad50 strain (AID 155);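 further: 0% = growth of vehicle-only cultures of the same strain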; settings: S. cerevisiae rad50 strain growth inhibition, stronger effect = higher value
# Method in brief: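 Inhibition values express reduced yeast growth in compound-treated cultures relative to vehicle-treated controls.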
# [6] = NCI Yeast Anticancer Drug Screen. Data for the mec2-1 strain (AID 157); settings: S. cerevisiae mec2-1 strain, stronger effect = higher value
# Method in brief: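 Each compound was tested on mec2-1 yeast, a strain altered in DNA damage repair or cell cycle control. Growth inhibition is reported relative to vehicle.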
# [7] = NCI Yeast Anticancer Drug Screen. Data for the rad14 strain (AID 159);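 further: 0% = growth of vehicle-treated control cultures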; settings: S. cerevisiae rad14 strain growth inhibition, stronger effect = higher value
# Method in brief: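 A mutant yeast strain defective in DNA damage repair is treated with compound; inhibition of its growth is scored against untreated, vehicle-exposed cultures.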
# [8] = NCI Yeast Anticancer Drug Screen. Data for the sgs1 mgt1 strain (AID 161);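 further: 0% = growth of cultures given vehicle only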; settings: S. cerevisiae sgs1 mgt1 strain, stronger effect = higher value
# Method in brief: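 Read-out: growth inhibition vs vehicle controls. Cells: mutant yeast strain deficient in DNA damage repair.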
# [9] = NCI Yeast Anticancer Drug Screen. Data for the CLN2oe strain (AID 163);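 further: 0% = growth of vehicle-only control cultures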; settings: S. cerevisiae CLN2oe strain, stronger effect = higher value
# Method in brief: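 First, the altered yeast strain was treated with each compound; second, its growth was measured; finally, inhibition was derived by comparison with vehicle controls.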
# [10] = NCI Yeast Anticancer Drug Screen. Data for the cln2 rad14 strain (AID 165);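 further: 0% = growth equal to vehicle treated cultures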; settings: S. cerevisiae cln2 rad14 strain, stronger effect = higher value
# Method in brief: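 Test compounds were added to cln2 rad14 yeast cultures; inhibition of growth was then determined by comparison with vehicle treatment.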
# [11] = NCI Yeast Anticancer Drug Screen. Data for the bub3 strain (AID 167); settings: S. cerevisiae bub3 mutant strain, stronger effect = higher value
# Method in brief: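 Steps: expose the mutant yeast strain to compound; grow alongside vehicle-treated cultures; measure growth; express inhibition against the vehicle cultures.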
# [12] = NCI Yeast Anticancer Drug Screen. Data for the wt2 strain (AID 169);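 further: 0% = growth of vehicle-treated yeast cultures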; settings: S. cerevisiae wt2 strain growth inhibition, stronger effect = higher value
# Method in brief: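 The panel's yeast strains carry defined changes in DNA repair or cell cycle genes. Each strain is grown with compound, and growth loss is scored relative to vehicle.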
# [13] = NCI Yeast Anticancer Drug Screen. Data for the mlh1 strain (AID 171);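 further: 0% = growth of vehicle-treated control cultures of the same strain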; settings: S. cerevisiae mlh1 strain growth inhibition, stronger effect = higher value
# Method in brief: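 Inhibition values reflect reduced yeast growth in the presence of compound, referenced to vehicle controls, using a strain chosen for its alteration in DNA repair or cell cycle control.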
# [14] = NCI Yeast Anticancer Drug Screen. Data for the mlh1 rad18 strain (AID 175); settings: S. cerevisiae mlh1 rad18 strain growth inhibition, stronger effect = higher value
# Method in brief: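 Inhibition values reflect reduced growth of mutant yeast versus vehicle-treated controls following compound exposure; the mutations affect DNA damage repair.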
# [15] = at 5.0 µM (retest, dose inferred, filed as 0.5)
# [16] = at 50.0 µM (retest, dose inferred, filed as 5.0)
smiles,measurement,setting,value
Cc1ccc(NC(=O)CCC(=O)C(C)C(=O)c2ccccc2)c(C)c1 (stereo not drawn),growth inhibition,[1]; at 1.2 µM,1%
same,growth inhibition,[1]; at 3.7 µM,1%
same,growth inhibition,[1]; at 11.0 µM,3%
same,growth inhibition,[1]; at 33.0 µM,1%
same,growth inhibition,[1]; at 100.0 µM,-1%
same,growth inhibition,[2]; at 1.2 µM,-1%
same,growth inhibition,[2]; at 3.7 µM,-1%
same,growth inhibition,[2]; at 11.0 µM,-1%
same,growth inhibition,[2]; at 33.0 µM,-1%
same,growth inhibition,[2]; at 100.0 µM,-3%
same,growth inhibition,[3]; at 1.2 µM,-2%
same,growth inhibition,[3]; at 3.7 µM,0%
same,growth inhibition,[3]; at 11.0 µM,1%
same,growth inhibition,[3]; at 33.0 µM,0%
same,growth inhibition,[3]; at 100.0 µM,5%
same,growth inhibition,[4]; at 1.2 µM,0%
same,growth inhibition,[4]; at 3.7 µM,5%
same,growth inhibition,[4]; at 11.0 µM,1%
same,growth inhibition,[4]; at 33.0 µM,0%
same,growth inhibition,[4]; at 100.0 µM,-5%
same,growth inhibition,[5]; at 1.2 µM,1%
same,growth inhibition,[5]; at 3.7 µM,-6%
same,growth inhibition,[5]; [15],91% (active)
same,growth inhibition,[5]; at 11.0 µM,3%
same,growth inhibition,[5]; at 33.0 µM,3%
same,growth inhibition,[5]; [16],92% (active)
same,growth inhibition,[5]; at 50.0 µM,-41.7%
same,growth inhibition,[5]; at 100.0 µM,-1%
same,growth inhibition,[6]; at 1.2 µM,-3%
same,growth inhibition,[6]; at 3.7 µM,-5%
same,growth inhibition,[6]; [15],12%
same,growth inhibition,[6]; at 11.0 µM,1%
same,growth inhibition,[6]; at 33.0 µM,-2%
same,growth inhibition,[6]; [16],39%
same,growth inhibition,[6]; at 50.0 µM,-1.6%
same,growth inhibition,[6]; at 100.0 µM,-3%
same,growth inhibition,[7]; at 1.2 µM,0%
same,growth inhibition,[7]; at 3.7 µM,2%
same,growth inhibition,[7]; at 11.0 µM,1%
same,growth inhibition,[7]; at 33.0 µM,2%
same,growth inhibition,[7]; at 100.0 µM,2%
same,growth inhibition,[8]; [15],5%
same,growth inhibition,[8]; [16],9%
same,growth inhibition,[8]; at 50.0 µM,11.1%
same,growth inhibition,[9]; at 1.2 µM,-1%
same,growth inhibition,[9]; at 3.7 µM,1%
same,growth inhibition,[9]; at 11.0 µM,5%
same,growth inhibition,[9]; at 33.0 µM,1%
same,growth inhibition,[9]; at 100.0 µM,0%
same,growth inhibition,[10]; [15],-3%
same,growth inhibition,[10]; [16],11%
same,growth inhibition,[10]; at 50.0 µM,-12.9%
same,growth inhibition,[11]; at 1.2 µM,-1%
same,growth inhibition,[11]; at 3.7 µM,-2%
same,growth inhibition,[11]; [15],-15%
same,growth inhibition,[11]; at 11.0 µM,-2%
same,growth inhibition,[11]; at 33.0 µM,-5%
same,growth inhibition,[11]; [16],-10%
same,growth inhibition,[11]; at 50.0 µM,0.65%
same,growth inhibition,[11]; at 100.0 µM,-5%
same,growth inhibition,[12]; at 1.2 µM,-2%
same,growth inhibition,[12]; at 3.7 µM,-1%
same,growth inhibition,[12]; at 11.0 µM,-1%
same,growth inhibition,[12]; at 33.0 µM,-2%
same,growth inhibition,[12]; at 100.0 µM,-4%
same,growth inhibition,[13]; at 1.2 µM,-2%
same,growth inhibition,[13]; at 3.7 µM,-1%
same,growth inhibition,[13]; at 11.0 µM,-1%
same,growth inhibition,[13]; at 33.0 µM,-1%
same,growth inhibition,[13]; at 100.0 µM,0%
same,growth inhibition,[14]; [15],6%
same,growth inhibition,[14]; [16],3%
same,growth inhibition,[14]; at 50.0 µM,6.15%
